# Laboratory results: PubChem BioAssay
# Where “and” joins values, the source holds several entries; their conditions need not be identical. Equal values may be shown once. Calls of active or inactive are those of the source. Rule as the data show it, unless noted: active = inhibition above about 80%; inactive = the rest.
# Key:
# [1] = LFS_MB_1R medulloblastoma cell growth inhibition, synergistic combos for chromothripsis tumors, cisplatin or BGB combos (AID 1671452); details: LFS_MB_1R medulloblastoma cells, stronger effect = higher value;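 also: cells exposed for 96 hours before readout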
# [2] = CRL2098 osteosarcoma cell growth inhibition, synergistic combos for chromothripsis tumors, BGB or cisplatin IC20 combos (AID 1671454); details: CRL2098 osteosarcoma cells, drug combinations, stronger effect = higher value;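 also: cells exposed for 96 h before readout; 0% = vehicle DMSO and 100% = killing by high DMSO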
# [3] = HD-MB03 medulloblastoma cell growth inhibition, synergistic combos for chromothripsis tumors, BGB or cisplatin IC20 combos (AID 1671455; in the data active = inhibition above about 83%;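 also: 0% = vehicle DMSO and 100% = high DMSO as cytotoxic control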); details: HD-MB03 medulloblastoma cells, stronger effect = higher value
# [4] = UWB1.289 ovarian carcinoma cell growth inhibition, synergistic combos for chromothripsis tumors, BGB or cisplatin combos (AID 1671456); details: UWB1.289 ovarian carcinoma cells, stronger effect = higher value;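 also: cells exposed to compound for four days; 0% = vehicle DMSO and 100% = killing by high DMSO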
# [5] = LFS_MB_2R medulloblastoma cell growth inhibition, synergistic combos for chromothripsis tumors, cisplatin combos (AID 1671457); details: LFS_MB_2R medulloblastoma cells, stronger effect = higher value;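 also: cells exposed to compound for four days before readout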
# [6] = UWB1.289_BRCA1 ovarian cancer growth, cell-based, BGB or cisplatin combinations (AID 1671459); details: UWB1.289 BRCA1 ovarian carcinoma, drug combinations, stronger effect = higher value
# [7] = human astrocyte viability loss, single and combined drugs, cytotoxicity control for chromothriptic childhood tumor combination screen, cell-based, BGB or cisplatin IC20 combos (AID 1671460); details: Human astrocytes, drug combinations, stronger effect = higher value;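 also: cells exposed to compounds for 96 hours before viability readout; 0% = vehicle and 100% = killing control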
# [8] = growth inhibition of CRL1545 osteosarcoma cells, cell-based, cisplatin and BGB IC20 combos (AID 1671464); details: stronger effect = higher value;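 also: cells exposed to compound for 96 hours before readout; 0% = vehicle DMSO and 100% = high DMSO killing control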
# [9] = viability rescue of complex I mutant cybrids, primary screen, cell-based, galactose medium, ATP luminescence (AID 1645843;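 active = z-score of at least 1.8 in each of two replicates, scored against plate mean and spread of sample wells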;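 also: positive z means more ATP and so rescue of galactose-driven cybrid death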); details: complex I mutant cybrid cells, 72 h, stronger effect = higher value
# [10] = circadian clock period modulators, cell-based, LOPAC library, luminescence reporter (AID 2774; call rule not given here;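 also: values are relative to mean of DMSO wells on each plate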); details: circadian reporter cells, at 7 µM, actives lie on both sides
# [11] = system: Hepatitis C virus NS3 helicase; assay: HCV NS3 helicase inhibitors, primary screen, biochemical, fluorescence polarization, LOPAC1280 library (AID 687035; in the data active = inhibition above about 37%); details: Purified HCV NS3 helicase, Cy5-dT15 ssDNA binding fluorescence polarization; stronger effect = higher value; concentration not given here
# [12] = Cy5 fluorescence quenching or enhancement artefacts, artefact control for HCV NS3 helicase inhibitor project, biochemical, LOPAC1280 (AID 687037; call rule not given here); details: Cy5-DNA-NS3h complex fluorescence interference counterscreen
# [13] = phospholipid biosynthesis inhibitors in animal cells, primary screen, cell-based, LOPAC library, screen 4 (AID 1347384; call rule not given here); details: phospholipid biosynthesis inhibition screen, at 10 µM
# [14] = kinase inhibitors against Plasmodium liver-stage infection, cell-based, known kinase inhibitor set, luminescence, hepatoma host viability (AID 624392; call rule not given here;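 also: infected cells incubated roughly two days before readout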); details: Plasmodium liver stage in hepatoma cells, luciferase luminescence, concentration not given here; liver cell % of control: measured here: host liver cell viability; parasite % of control: stronger effect = lower value
# [15] = hESC survival regulators, cell-based (AID 493140; call rule not given here;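 also: cells exposed to compounds for four days before counting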); details: human embryonic stem cell survival screen; stronger effect = higher value
# [16] = liver-stage malaria parasite growth inhibition, primary screen, cell-based, HepG2, luciferase luminescence, HepG2 viability (AID 624349; in the data active = parasite load remaining mostly below about 12%, no sharp cut-off; inactive = mostly above about 10%;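 also: 100% = mean of DMSO negative control wells on the same plate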); details: P. berghei liver stage in HepG2, luciferase luminescence, concentration not given here; parasite load remaining: stronger effect = lower value; viability: measured here: HepG2 viability without parasites
# [17] = biological target: NAD(+) hydrolase SARM1 (Homo sapiens) (UniProt Q6SZW1); assay: SARM1 TIR NADase inhibitors, cell lysate, NAD-Glo luminescence (AID 1508614;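 active = compound whose remaining NAD level is above about 45 nM, limit read from the data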;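 also: higher remaining NAD means stronger inhibition of SARM1 NADase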); details: SAM-TIR HEK293T lysate NADase, at 1 µM, stronger effect = higher value
# Sequence of NAD(+) hydrolase SARM1 (Homo sapiens) (Q6SZW1 whole entry, looked up, the tested form may be a part): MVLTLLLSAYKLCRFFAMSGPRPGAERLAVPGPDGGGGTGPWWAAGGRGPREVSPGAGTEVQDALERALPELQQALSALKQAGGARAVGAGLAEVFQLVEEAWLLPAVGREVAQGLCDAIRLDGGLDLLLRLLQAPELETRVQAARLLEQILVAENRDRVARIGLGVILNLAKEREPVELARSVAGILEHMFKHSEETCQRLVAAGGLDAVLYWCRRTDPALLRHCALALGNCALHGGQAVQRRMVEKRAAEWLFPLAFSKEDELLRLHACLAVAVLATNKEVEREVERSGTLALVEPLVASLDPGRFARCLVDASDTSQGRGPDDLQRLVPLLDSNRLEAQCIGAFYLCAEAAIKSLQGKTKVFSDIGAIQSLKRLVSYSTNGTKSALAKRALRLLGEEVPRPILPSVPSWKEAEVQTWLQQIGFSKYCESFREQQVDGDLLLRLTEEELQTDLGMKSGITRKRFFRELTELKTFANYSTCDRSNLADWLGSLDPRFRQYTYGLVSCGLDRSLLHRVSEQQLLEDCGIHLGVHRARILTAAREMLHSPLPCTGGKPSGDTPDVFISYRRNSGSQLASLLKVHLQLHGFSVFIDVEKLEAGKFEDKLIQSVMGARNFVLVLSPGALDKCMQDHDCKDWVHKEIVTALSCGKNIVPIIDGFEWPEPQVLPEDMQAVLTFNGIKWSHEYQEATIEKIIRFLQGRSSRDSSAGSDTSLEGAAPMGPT
# [18] = biological target: Mitogen-activated protein kinase 7 (Homo sapiens) (UniProt Q13164); assay: ERK5 transactivation activators in reporter cells, primary screen, cell-based, HTS (AID 1508626;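 active = luciferase signal above three times the same-plate solvent-only control wells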;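 also: luciferase driven by Gal4-ERK5 fusion binding five Gal4 sites before minimal TATA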); details: HeLa Gal4-ERK5 transactivation, 18 h, at 5 µM, stronger effect = higher value
# Sequence of Mitogen-activated protein kinase 7 (Homo sapiens) (Q13164 whole entry, looked up, the tested form may be a part): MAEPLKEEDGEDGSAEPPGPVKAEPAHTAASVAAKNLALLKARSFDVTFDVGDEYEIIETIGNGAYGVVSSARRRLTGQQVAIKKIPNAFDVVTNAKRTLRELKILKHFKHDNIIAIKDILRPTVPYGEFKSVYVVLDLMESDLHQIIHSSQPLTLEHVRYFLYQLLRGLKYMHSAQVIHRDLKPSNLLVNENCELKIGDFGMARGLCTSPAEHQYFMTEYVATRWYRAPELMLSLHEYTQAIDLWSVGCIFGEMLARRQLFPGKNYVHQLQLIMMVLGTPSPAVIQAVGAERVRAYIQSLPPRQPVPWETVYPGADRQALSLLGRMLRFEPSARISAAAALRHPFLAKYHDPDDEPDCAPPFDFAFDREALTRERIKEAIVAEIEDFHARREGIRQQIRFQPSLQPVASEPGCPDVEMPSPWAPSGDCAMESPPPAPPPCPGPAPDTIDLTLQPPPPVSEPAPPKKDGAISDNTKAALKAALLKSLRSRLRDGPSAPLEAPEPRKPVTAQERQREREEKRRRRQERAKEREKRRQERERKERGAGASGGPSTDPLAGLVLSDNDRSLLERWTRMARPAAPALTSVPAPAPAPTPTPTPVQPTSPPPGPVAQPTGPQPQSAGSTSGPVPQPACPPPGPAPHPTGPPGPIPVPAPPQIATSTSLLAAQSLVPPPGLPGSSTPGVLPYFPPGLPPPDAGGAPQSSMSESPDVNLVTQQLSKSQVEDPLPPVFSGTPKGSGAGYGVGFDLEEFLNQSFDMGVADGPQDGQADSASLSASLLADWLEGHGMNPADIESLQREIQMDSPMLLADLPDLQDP
# [19] = measured here: combination with BGB IC40, at 0.05 µM
# [20] = measured here: combination with cisplatin, at 0.5 µM
# [21] = measured here: combination with cisplatin, at 5 µM
# [22] = measured here: combination with BGB at IC20, at 0.5 µM
# [23] = measured here: combination with cisplatin at IC20, at 0.5 µM
# [24] = measured here: combo with BGB at IC20, at 0.5 µM
# [25] = measured here: combo with cisplatin at IC20, at 0.5 µM
# [26] = measured here: inhibition with BGB combination, at 0.05 µM
# [27] = measured here: inhibition with cisplatin combination, at 0.05 µM
# [28] = BGB combination, concentration series, at 5 µM
# [29] = cisplatin combination, concentration series, at 5 µM
# [30] = measured here: combo with BGB IC20, at 0.5 µM
# [31] = measured here: combo with cisplatin IC20, at 0.5 µM
# [32] = measured here: with BGB IC20 combination, at 0.5 µM
# [33] = measured here: with cisplatin IC20 combination, at 0.5 µM
smiles,measurement,setting,value
CCCCc1nc2cc(/C=C/C(=O)NO)ccc2n1CCN(CC)CC,inhibition,[1]; at 0.5 µM,31% (inactive)
same,inhibition,[1]; [19],-30.9%
same,inhibition,[1]; [20],45.7%
same,inhibition,[1]; [21],97.5%
same,inhibition,[2]; at 0.5 µM,-2.27% (inactive)
same,inhibition,[2]; [22],-16.1%
same,inhibition,[2]; [23],1.66%
same,inhibition,[3]; at 0.5 µM,93.3% (active)
same,inhibition,[3]; [24],95.7%
same,inhibition,[3]; [25],99.3%
same,inhibition,[4]; at 0.5 µM,46.9% (inactive)
same,inhibition,[4]; [26],11.6%
same,inhibition,[4]; [27],0.198%
same,inhibition,[5]; at 0.5 µM,26.1% (inactive)
same,inhibition,[5]; [20],56.5%
same,inhibition,[5]; [21],98.1%
same,inhibition,[6]; [28],115%
same,inhibition,[6]; at 0.5 µM,51.5% (inactive)
same,inhibition,[6]; [29],127%
same,inhibition,[7]; at 0.5 µM,41.3% (inactive)
same,inhibition,[7]; [30],44.4%
same,inhibition,[7]; [31],26%
same,inhibition,[8]; at 0.5 µM,81.5% (active)
same,inhibition,[8]; [32],67.7%
same,inhibition,[8]; [33],88.2%
same,inhibition,"[8]; single agent, at 0.05 µM",-14.8%
same,inhibition,"[8]; single agent, at 5 µM",93.1%
Clc1ccc2c(N3CCN(CCCN4CCN(c5ccnc6cc(Cl)ccc56)CC4)CC3)ccnc2c1,z-score,[9],-0.6 (inactive)
COc1ccccc1N1CCN(CCN(C(=O)C2CCCCC2)c2ccccn2)CC1,period change,[10],-0.085 h (inactive)
same,inhibition,[11],-3% (inactive)
same,fluorescence ratio (interference),[12],1 (inactive)
same,outcome,[13],inactive
same,z-score,[9],-1.04 (inactive)
Cc1nc(N)ncc1-c1nc(N2CCOCC2)c2sc(C(C)(C)O)cc2n1,liver cell % of control,[14],78.4% and 78.6% and 93.7%
same,parasite % of control,[14],406% (inactive) and 544% (inactive) and 660% (inactive)
O=C(CCCCCCNC(=O)c1cnc(N(c2ccccc2)c2ccccc2)nc1)NO,inhibition,[1]; at 0.5 µM,-2.12% (inactive) and -15.9% (inactive)
same,inhibition,[1]; [19],-29.1% and -24.9%
same,inhibition,[1]; [20],6.1% and -31.8%
same,inhibition,[1]; [21],84.8% and 59.4%
same,inhibition,[2]; at 0.5 µM,-71.5% (inactive) and -77.4% (inactive)
same,inhibition,[2]; [22],-57.1% and -110%
same,inhibition,[2]; [23],-110% and -74.1%
same,inhibition,[3]; at 0.5 µM,1.23% (inactive) and -11.6% (inactive)
same,inhibition,[3]; [24],-8.85% and -13.2%
same,inhibition,[3]; [25],14.2% and -7.98%
same,inhibition,[4]; at 0.5 µM,1.59% (inactive) and 9.83% (inactive)
same,inhibition,[4]; [26],-25.2% and -41.7%
same,inhibition,[4]; [27],-17.6% and -12.7%
same,inhibition,[5]; at 0.5 µM,-17.5% (inactive) and -17% (inactive)
same,inhibition,[5]; [20],-3.75% and -9.43%
same,inhibition,[5]; [21],74.7% and 60.9%
same,inhibition,[6]; [28],47.7% and 28.3%
same,inhibition,[6]; at 0.5 µM,1.98% (inactive) and -9.53% (inactive)
same,inhibition,[6]; [29],66.1% and 58.6%
same,inhibition,[7]; at 0.5 µM,-18.3% (inactive) and 0.04% (inactive)
same,inhibition,[7]; [30],-21.3% and 12.4%
same,inhibition,[7]; [31],-18.3% and -8.91%
same,inhibition,[8]; at 0.5 µM,-14% (inactive) and -9.25% (inactive)
same,inhibition,[8]; [32],-11% and -28.2%
same,inhibition,[8]; [33],-17.4% and -1.39%
same,inhibition,"[8]; single agent, at 0.05 µM",-31.8% and -21.9%
same,inhibition,"[8]; single agent, at 5 µM",89.1% and 74.4%
CO[C@H]1/C=C/O[C@@]2(C)Oc3c(C)c(O)c4c(O)c(c(/C=N/N5CCN(C)CC5)c(O)c4c3C2=O)NC(=O)/C(C)=C\C=C\[C@H](C)[C@H](O)[C@@H](C)[C@@H](O)[C@@H](C)[C@H](OC(C)=O)[C@@H]1C,survival,[15],9.5 (inactive)
same,parasite load remaining,[16],95.1% (inactive) and 71.6% (inactive) and 41.3% (inactive)
same,viability,[16],99.1% and 71.9% and 96.5%
same,remaining NAD,[17],10 nM (inactive)
same,luciferase signal,[18],44 AU (inactive)
same,z-score,[9],1.12 (inactive)
c1cc(OCCN2CCCCC2)cc(-c2n[nH]c3ccc(-c4ncn[nH]4)cc23)c1,liver cell % of control,[14],77.7% and 82.4% and 94%
same,parasite % of control,[14],63.2% (inactive) and 149% (inactive) and 87% (inactive)
COc1nccc(-c2c(-c3ccc(F)cc3)ncn2C2CCNCC2)n1,liver cell % of control,[14],89.2% and 92.3% and 100%
same,parasite % of control,[14],45.1% (inactive) and 35% (inactive) and 41.5% (inactive)
Cn1c(=O)n(-c2ccc(C(C)(C)C#N)cc2)c2c3cc(-c4cnc5ccccc5c4)ccc3ncc21,liver cell % of control,[14],79.1% and 72.9%
same,parasite % of control,[14],288% (inactive) and 494% (inactive) and 6.49% (inactive)
C[Se]CCC(N)C(=O)O (stereo not drawn),remaining NAD,[17],10 nM (inactive)
CC[C@H](/C=C/[C@@H](C)[C@H]1CC[C@H]2[C@@H]3CC=C4C[C@@H](O)CC[C@]4(C)[C@H]3CC[C@]12C)C(C)C,luciferase signal,[18],52 AU (inactive)
O=C(NCCCNc1nc(Nc2cccc(NC(=O)N3CCCC3)c2)ncc1I)c1cccs1,liver cell % of control,[14],74.4% and 44.5% and 88.3%
same,parasite % of control,[14],0.4% (inactive) and 0.22% (inactive) and 6.81% (inactive)
